Results reported in PubChem BioAssay AID1851 (National Center for Advancing Translational Sciences (NCATS), 2009).
Screen size: about 16,000 compounds; about 5,700 (36%) were called active. Inconclusive results (about 24%) are left out. Calls come from the whole dose curve; as a rule, active = well fitted curve in the direction sought with a large enough effect; inconclusive = small, poorly fitted or top-dose-only effect, or effect the other way; inactive = no such curve, though single readings can be large or run the other way. Some of the results follow.

These compounds were tested against Cytochrome P450 1A2 (Homo sapiens) (UniProt P05177) (assay: Cytochrome panel assay with activity outcomes). Details: recombinant CYP, pro-luciferin dealkylation, luminescence, p450-cyp1a2; series mostly up to 57.1 µM; activity, negative = inhibition: at the top concentration.
Cytochrome P450 1A2 (Homo sapiens), sequence (P05177 whole entry, looked up): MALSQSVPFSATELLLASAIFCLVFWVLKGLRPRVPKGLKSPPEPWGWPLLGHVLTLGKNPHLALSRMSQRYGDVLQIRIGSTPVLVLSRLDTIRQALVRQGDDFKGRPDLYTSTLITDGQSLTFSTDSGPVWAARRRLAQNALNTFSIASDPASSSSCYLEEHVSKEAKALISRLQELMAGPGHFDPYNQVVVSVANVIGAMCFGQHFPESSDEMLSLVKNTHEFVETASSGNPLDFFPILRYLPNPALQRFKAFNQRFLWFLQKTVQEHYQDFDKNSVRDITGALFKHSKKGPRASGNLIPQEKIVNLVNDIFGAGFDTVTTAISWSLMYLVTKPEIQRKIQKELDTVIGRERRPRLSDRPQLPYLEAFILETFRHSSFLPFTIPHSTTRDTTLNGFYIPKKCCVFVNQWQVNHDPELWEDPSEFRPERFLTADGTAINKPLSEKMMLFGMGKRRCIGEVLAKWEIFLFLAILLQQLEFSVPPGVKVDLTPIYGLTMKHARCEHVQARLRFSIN
% is set by controls: 0 for no effect and ±100 for the full control effect.

| SMILES | AC50 | activity, negative = inhibition |
| --- | --- | --- |
| CCOc1ccc(C(=O)Nc2ccc(NC(=O)c3ccco3)c(Cl)c2)cc1Br | – | -16.5% (inactive) |
| Cc1ccc(CCN2CC(C(=O)NCCN3CCOCC3)CC2=O)cc1 (centres undefined) | – | -19.1% (inactive) |
| Cn1c(SCC(=O)N2CCN(S(=O)(=O)c3ccccc3)CC2)nc2ccccc21 | – | -17.9% (inactive) |
| C=CCNC(=O)c1ccc(Cn2c(=S)[nH]c3cc4c(cc3c2=O)OCO4)cc1 | 8.91 µM (active) | – |
| NC(=O)c1ncn([C@@H]2O[C@@H](CO)[C@@H](O)[C@H]2O)c1O | – | -1.3% (inactive) |
| CC(=O)N1CCC[C@@]2(CCN(Cc3nccs3)C2)C1 | – | -9.06% (inactive) |
| Nc1ccc2c3c(cccc13)C(=O)NC2=O | 1 µM (active) | – |
| COc1ccc(C(=O)N2CCC3(CCN(C)CC3)CC2)cc1 | – | -19.3% (inactive) |
| O=C(N/N=C/c1cccc(OCc2ccccc2)c1)c1cccs1 | 2.24 µM (active) | – |
| COC(=O)CSc1ncc(OC)c(OC)n1 | – | -22% (inactive) |
| CN(C)c1ccc(-c2cncnc2Nc2ccccc2)cc1 | 0.398 µM (active) | – |
| Cn1c(=O)c(-c2ccccc2)nc2cnc(Nc3ccccc3)nc21 | 15.8 µM (active) | – |
| COC(=O)C(CCSC)NC(=O)c1cccc([N+](=O)[O-])c1 (centres undefined) | – | -27.1% (inactive) |
| N#C/C(=C\c1c[nH]c2ccccc12)C(=O)c1ccc(O)c(O)c1 | 1.26 µM (active) | – |
| CN(Cc1ccco1)c1ncnc2ccc(-c3ccc4c(c3)OCO4)cc12 | 0.501 µM (active) | – |
| C[C@@H](O)[C@H]1C(=O)N2C(C(=O)O)=C(S[C@@H]3CN[C@H](C(=O)N(C)C)C3)[C@H](C)[C@H]12 | inactive | – |
| CN(c1ccccc1)c1ccc(/C=c2\s/c(=C(/C#N)C(=O)C(C)(C)C)n(Cc3ccco3)c2=O)cc1 | – | -45.3% (inactive) |
| COc1ccc(-c2noc(C3CCCN(C(=O)c4ccccc4OC)C3)n2)cc1OC (centres undefined) | – | -31.5% (inactive) |
| O=C(c1ccncc1)N1CCC2(CCCN(C(c3ccccc3)c3ccccc3)C2)CC1 | 0.2 µM (active) | – |
| Cc1ccc(OC(=O)c2ccc(N3CCOCC3)c([N+](=O)[O-])c2)cc1 | – | -58.9% (inactive) |
| Cn1cccc1C(=O)N1CCC2(CCN(Cc3ccccc3)CC2)CC1 | – | 10.3% (inactive) |
| O=C(O)CCC(=O)c1ccc2ccc3cccc4ccc1c2c34 | 1.26 µM (active) | – |
| CC[C@@H]1CN2CCc3cc(OC)c(OC)cc3[C@H]2C[C@@H]1C[C@H]1NCCc2cc(OC)c(OC)cc21 | – | -3.72% [at 25.6 µM] (inactive) |
| COC(=O)CSc1nc(C)cc(C(F)(F)F)c1C#N | 2 µM (active) | – |
| COc1ccccc1CNc1nc(-c2cccc(C#N)c2)nc2ccccc12 | 1.26 µM (active) | – |

| SMILES | AC50 | activity, negative = inhibition |
| --- | --- | --- |
| Clc1ccc(CSCCc2ccncc2)cc1Cl | 0.316 µM (active) | – |
| Cc1nnc(NC(=O)CSc2ncnc3c2cnn3-c2ccccc2C)s1 | – | 1.29% (inactive) |
| COc1ccc2nc3oc(C(=O)NCc4cccs4)cc3cc2c1 | 2 µM (active) | – |
| O=C(CSc1ccccc1)Nc1ccc(NC(=O)c2ccco2)cc1 | – | -19.7% (inactive) |
| CC(=O)N1CC(=O)N(OCc2ccccc2)C1c1ccc(Cl)cc1Cl (centres undefined) | – | 2.24% (inactive) |
| Nc1c(-c2ccccc2)cnn1-c1cccc([N+](=O)[O-])c1 | 3.55 µM (active) | – |
| O=C(Cn1nc(C(F)F)cc1C(F)F)N/N=C/c1ccc2c(c1)OCO2 | 0.891 µM (active) | – |
| COc1ccccc1CNc1ccnc(-c2cccc(C#N)c2)n1 | 0.794 µM (active) | – |
| CC1(C)CC(=O)C2=C(C1)Oc1nc3ccccc3cc1C2C(C#N)C#N (centres undefined) | 22.4 µM (active) | – |
| Cc1ccccc1-c1nc(N(C)Cc2ccco2)c2ccccc2n1 | 1.58 µM (active) | – |
| CC(C)(C)N1C(=O)[C@@H]2[C@H]3C(=CC[C@H]2C1=O)C(=O)[C@H]1O[C@H]1[C@H]3O | – | -0.944% [at 11.4 µM] (inactive) |
| CCOC(=O)CC1C(=O)NCCN1S(=O)(=O)c1ccc(Cl)c(Cl)c1 (centres undefined) | – | -0.861% (inactive) |
| CCCOc1ccc(Cn2c(C)nc([N+](=O)[O-])c2SCC(O)COC)cc1[N+](=O)[O-] (centres undefined) | – | -20.4% (inactive) |
| O=C(O)c1ccc(C(=O)Nc2cccc3ccccc23)c(C(=O)O)c1 | – | -6.15% [at 2.29 µM] (inactive) |
| ON(CCc1ccncc1)Cc1ccccc1 | 1 µM (active) | – |
| CC(C)Oc1ccc(/C(O)=C2/C(=O)C(=O)N(Cc3cccnc3)C2c2ccco2)cc1 (centres undefined) | – | -5.23% (inactive) |
| O=C(O)c1nn(-c2ccccc2)ccc1=O | – | -8.64% (inactive) |
| CC(=O)NCCn1c(SCC(=O)NCc2ccco2)nc2ccccc2c1=O | – | -20.4% (inactive) |
| COc1ccc(NC(=O)CSc2nnc(C3CC3)n2-c2ccccc2)cc1 | – | -16.2% (inactive) |
| O=C1NCCN1Cc1ccccc1F | 3.55 µM (active) | – |
| O=C(CSCc1c(Cl)cccc1Cl)NCc1cccnc1 | 5.01 µM (active) | – |
| CN(C)C(=O)c1ccc(-c2ccc3ncnc(N4CCOCC4)c3c2)cc1 | – | -16.8% (inactive) |
| Cn1c(=O)c2[nH]c(CCCCc3nc4ccccc4[nH]3)nc2n(C)c1=O | – | -15.8% [at 11.4 µM] (inactive) |
| NC[C@@H]1O[C@H](O[C@@H]2[C@H](O[C@@H]3O[C@H](CO)[C@@H](COC[C@H]4O[C@@H](CN)[C@@H](O)[C@@H](O)[C@@H]4N)[C@@H]3O)[C@@H](O)[C@@H](N)C[C@H]2N)[C@@H](N)[C@H](O)[C@@H]1O | – | -3.52% [at 25.6 µM] (inactive) |
| O=C(CSc1nc(-c2ccccc2)cs1)N1CCc2ccccc21 | 2.51 µM (active) | – |

| SMILES | AC50 | activity, negative = inhibition |
| --- | --- | --- |
| CC1(C)Cc2c(sc3nc(SCC(=O)NCc4ccccc4)n(-c4ccccc4)c(=O)c23)CS1 | inactive | – |
| CCNc1ncc2nc(-c3ccc(Cl)cc3)c(=O)n(C3CC3)c2n1 | 0.501 µM (active) | – |
| CN(C)c1nccc(N(Cc2ccccc2)Cc2ccccc2)c1C#N | 11.2 µM (active) | – |
| COCCNc1cc(-c2ccccc2C)ncn1 | 15.8 µM (active) | – |
| CC(=O)NCCNc1ncnc2ccc(-c3ccccc3C)cc12 | 0.631 µM (active) | – |
| COc1ccc(COC(=O)N/N=C2/C[C@@H](O)[C@@H](O)[C@@H]3[C@H]4C(=O)N(c5ccc(F)cc5F)C(=O)[C@@H]4CC[C@@H]23)cc1 | – | -3.56% [at 11.4 µM] (inactive) |
| COC(=O)c1ccc(Cl)c(NC(=O)c2ccc(-c3ccccc3)cc2)c1 | – | -27% (inactive) |
| Cc1ccc(C(c2nnnn2CC2CCCO2)N2CCN(C(=O)c3ccco3)CC2)cc1 (centres undefined) | – | -19.2% (inactive) |
| Cc1ccc2c(c1)N(CCC(=O)NCc1cccnc1)C(=O)CO2 | 3.16 µM (active) | – |
| Cc1ccc(S(=O)(=O)/N=C2/NC(=O)/C(=C/c3cccnc3)S2)cc1 | – | -6.98% (inactive) |
| O=C(CCCc1ccccn1)c1ccccc1 | 5.01 µM (active) | – |
| Cc1ccc(NC(=O)c2cc(NC(=O)CCC(=O)O)ccc2N2CCCCC2)cc1 | – | -14.5% (inactive) |
| CCOC(=O)C(C)n1cnc2c(oc3ccccc32)c1=O (centres undefined) | 5.62 µM (active) | – |
| CCNc1ncc2nc(CCc3ccccc3)c(=O)n(CCOC)c2n1 | 2 µM (active) | – |
| O=C(CN1CCN(S(=O)(=O)c2ccccc2)CC1)NC(=O)NCc1ccccc1 | – | -22.6% (inactive) |
| O/N=C/c1ccccc1OCc1ccc(Cl)cc1 | 2.24 µM (active) | – |
| O=C(NNC(=S)Nc1ccccc1)c1ccco1 | – | 0.324% (inactive) |
| O=C(CN1CCN(Cc2ccccc2)CC1)c1ccc(Br)cc1 | – | -14.4% (inactive) |
| COc1ccc(C(=O)n2nc(-c3ccccc3)nc2SC)cc1 | 0.562 µM (active) | – |
| c1ccc2c(c1)ncn2-c1ncnc2sc3c(c12)CCCC3 | 5.62 µM (active) | – |
| CC(C)Sc1cc(N2CCCC2)nc(-c2ccc(F)cc2)n1 | 0.631 µM (active) | – |
| Cc1ccc(C2Nc3ccccc3C(=O)N2Cc2ccco2)cc1 (centres undefined) | 15.8 µM (active) | – |
| CNC(=O)Oc1ccc2c(c1)[C@@]1(C)CCN(C)[C@@H]1N2C | – | -15.8% (inactive) |
| COc1ccc(-n2c(=O)c(C)nc3cnc(N4CCOCC4)nc32)cc1 | 12.6 µM (active) | – |
| O=C1NCC2=C1C(c1ccc(Br)cc1)Nc1ccccc1N2 (centres undefined) | 17.8 µM (active) | – |

| SMILES | AC50 | activity, negative = inhibition |
| --- | --- | --- |
| O=C(C[C@@H](c1ccccc1)N1CCCCC1)c1ccccc1 | 1.26 µM (active) | – |
| O=C(COc1ccc(/C=N/NC(=O)c2ccccc2)cc1)Nc1ccc([N+](=O)[O-])cc1 | – | -1.47% (inactive) |
| CC1=C(C(=O)OCc2ccccc2)C(c2ccc(Cl)cc2)NC(=O)N1CCCCCC(=O)O (centres undefined) | 25.1 µM (active) | – |
| O=C(Nc1nc2ccccc2n1CCN1CCCCC1)C1CCCCC1 | – | -14.4% (inactive) |
| Cc1cc(NC(=O)C2CCCC2)n(-c2nc3ccccc3[nH]2)n1 | 2.82 µM (active) | – |
| CCOC(=O)CC(NC(=O)c1cccs1)c1ccc(OCC)cc1 (centres undefined) | 12.6 µM (active) | – |
| Clc1ccccc1-c1nc(NCCN2CCOCC2)c2ccccc2n1 | 12.6 µM (active) | – |
| CN=C1N[C@H](c2ccccc2)N(c2ccccc2)S1 | 1.26 µM (active) | – |
| CCC(C)NC(=O)CCS(=O)(=O)c1ccc(Br)s1 (centres undefined) | – | -4.87% (inactive) |
| O=C(O)c1cccnc1 | – | -3.39% [at 25.6 µM] (inactive) |
| Cc1ccccc1CN1CCN(CC(=O)NCCCN2CCN(c3ccc(F)cc3)CC2)C1=O | – | 0.19% (inactive) |
| Cc1cc(=O)oc(C)c1C(=O)NCc1ccccc1 | – | -3.38% (inactive) |
| Cc1ccc(C2CC2C(=O)NN)cc1 (centres undefined) | 0.316 µM (active) | – |
| O=C(NOC(=O)c1cc(Br)ccc1Cl)c1cccs1 | – | -19.8% (inactive) |
| CC[C@H]1C2=C3C(CC[C@H]4C(OCc5ccc(F)cc5C(F)(F)F)OC[C@](C)([C@@H]34)N(C(=O)OC(C)(C)C)C2)C(COC(C)=O)C1COC(C)=O (some centres undefined) | – | -20.1% (inactive) |
| COc1cc([C@H]2c3cc4c(cc3[C@@H](O)[C@@H]3COC(=O)[C@H]23)OCO4)cc(OC)c1OC | – | -19.8% [at 25.6 µM] (inactive) |
| CCN(CC)S(=O)(=O)c1ccc(C(=O)Nc2ncn(Cc3ccccc3)n2)cc1 | – | -10.7% (inactive) |
| O=C(N/N=C/c1cccc(C(F)(F)F)c1)C1CCN(c2ncc(C(F)(F)F)cc2Cl)CC1 | – | -12.3% (inactive) |
| Cc1nn(-c2ccc(F)cc2)c(Cl)c1/C=C(\CCC(=O)O)c1nc2ccccc2s1 | – | -0.314% (inactive) |
| CC1(C)OC(=O)C(=CNc2cccc(O)c2)C(=O)O1 | 12.6 µM (active) | – |
| CCc1ccc(C(CC(=O)c2ccc(Cl)cc2)C(=O)O)cc1 (centres undefined) | – | 7.03% (inactive) |
| O=C(c1csnn1)N1CCC2(CC1)CCN(C(c1ccccc1)c1ccccc1)CC2 | – | -12.1% (inactive) |
| CC1CCN(S(=O)(=O)c2ccc3c(c2)C(=NO)c2cc(S(=O)(=O)N4CCC(C)CC4)ccc2-3)CC1 | – | -10.6% (inactive) |
| COCCn1c(=O)c(-c2ccc(F)cc2)nc2cnc(N(C)C)nc21 | 2 µM (active) | – |
